Assay [1] concerns the target ATP-dependent 6-phosphofructokinase (Trypanosoma brucei brucei) (UniProt O15648). As to the kind of experiment: qHTS Validation Assay to Find Inhibitors of T. brucei phosphofructokinase (AID 485368). Further: potency means the concentration at half of the fitted maximal effect. The method, boiled down:
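PFK-generated ADP was measured after 45 min at room temperature using ADP-Glo. The reaction contained 0.5 mM F6P and 0.1 mM ATP.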
For orientation: qHTS replaces the single test concentration by a dilution series.

Assay [2] in a line: Quantitative high throughput screen for delayed death inhibitors of the malarial parasite plastid, 96 hour incubation (AID 488745). Further: nearly all actives have a fitted effect of over 70% in size. Further: potency means the concentration at half of the fitted maximal effect. The method, boiled down: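 Decreased firefly luciferase luminescence indicates inhibited growth of reporter-integrated P. falciparum after two generations (96 h, 37 C, 5% CO2). Infected erythrocytes at 0.1% parasitemia, 2% hematocrit, in Albumax-supplemented RPMI 1640.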

Assay [3] in a line: Quantitative high throughput screen for delayed death inhibitors of the malarial parasite plastid, 48 hour incubation (AID 488752). Further: nearly all actives have a fitted effect of over 65% in size. Further: potency means the concentration at half of the fitted maximal effect. The method, boiled down: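 One-generation (48 h) growth assay: a decrease in luciferase signal from an integrated reporter in P. falciparum-infected red cells (0.1% parasitemia, 2% hematocrit) after compound exposure at 37 C indicates parasite inhibition.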

The target in assay [4] is Thioredoxin reductase 1, cytoplasmic (Rattus norvegicus) (UniProt O89049). As to the kind of experiment: qHTS Assay for Substrates of Mammalian Selenoprotein Thioredoxin Reductase 1 (TrxR1) (AID 488772).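 Further: series mostly up to about 57 µM; a drop in NADPH fluorescence below the no-compound background marks a TrxR1 substrate.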 The method, boiled down: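 In this dual-purpose format, potential substrates are identified from the first fluorescence read after selenite addition, not from the 8-minute delta. Rat enzyme is preincubated with NADPH and then with compound at ~22 deg C.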

For assay [5] the target is unchanged. Description: qHTS Assay for Inhibitors of Mammalian Selenoprotein Thioredoxin Reductase 1 (TrxR1) (AID 488773).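 Further: drop in NADPH fluorescence over an 8 min run after selenite addition; series mostly up to about 57 µM; nearly all actives have a fitted effect of over 40% in size.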 As to conditions: Potency: inhibition. The method, boiled down: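 Inhibition is scored from the loss of NADPH fluorescence between first and last reads of an 8-min kinetic run. Selenite (400 uM) was the substrate, added after 15 min compound preincubation at room temperature.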

Assay [6] concerns the target Flap endonuclease 1 (Homo sapiens) (UniProt P39748). Description: qHTS Validation Assay for the Inhibitors of Human Flap endonuclease 1 (FEN1) (AID 488816). Further: potency means the concentration at half of the fitted maximal effect. The method, boiled down:
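qHTS format: compounds and 10 nM FEN1 incubated 15 min at room temperature before adding 50 nM substrate. Cleavage followed by reads at 0 and 15 min; normalized data fitted to a four-parameter Hill curve.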

Assay [7] deals with M-phase phosphoprotein 8 (Homo sapiens) (UniProt Q99549). Description: qHTS Validation Assay for Inhibitors for MPP8 Chromodomain Interactions with Methylated Histone Tails (AID 488949). Further: nearly all actives have a fitted effect of over 55% in size. Further: potency means the concentration at half of the fitted maximal effect. The method, boiled down: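 Chemiluminescent proximity assay: histidine-tag capture via nickel acceptor beads, biotin peptide via streptavidin donor beads. Protein and peptide each at 50 nM, pH 7.4, with 30 min incubations at room temperature for complex formation, compound exposure and bead binding.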

Assay [8] addresses Chromobox protein homolog 1 (Homo sapiens) (UniProt P83916). Description: qHTS Validation Assay for Inhibitors of HP1-beta Chromodomain Interactions with Methylated Histone Tails (AID 488953). Further: nearly all actives have a fitted effect of over 50% in size. Further: potency means the concentration at half of the fitted maximal effect. The method, boiled down:
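AlphaScreen proximity signal from streptavidin donor and nickel chelate acceptor beads (final 10 ug/mL) after 30 min dark incubation. Compounds had 30 min at room temperature with preformed complex of 50 nM HP1-beta and 50 nM b-H3(1-18)K9me3 in PBS pH 7.4 with 0.01% Tween-20.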

Assay [9] addresses Methanococcus maripaludis chaperonin (MmCpn) (UniProt Q6LX38). As to the kind of experiment: High-Throughput Screening for Modulators of Cytosolic Chaperonin Activity: MmCpn Primary Screen (AID 488978). The method, boiled down: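 HTRF readout (320 nm excitation, 590/665 nm emission) of ADP generated by 50 nM MmCpn hydrolysing 30 uM ATP during 10 min at 37C; compound preincubated 5 min RT.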

Assay [10] addresses Transient receptor potential cation channel subfamily V member 1 (Homo sapiens) (UniProt Q8NER1). As to the kind of experiment: HTS Assay for Compounds that Act as Enhancers of the Vanilloid Receptor 1 (AID 488979). The method, boiled down: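 Calcium influx kinetics via Fluo-8 (480/520 nm) in TRPV1-expressing cells, 2000/well cultured overnight at 35.5C. Compound-alone read 3 min (agonist phase), followed by EC20 capsaicin challenge for 2 min (enhancer phase).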

Values joined by “and” are separate entries in the source; they are usually repeats but may differ in a detail not shown here. Identical values can stand only once. Records with an inconclusive call do not appear. Some structures have more than one record in an assay (separate samples or runs), and their calls can disagree. Active and inactive are the calls of the source. The call rests on the fitted dose curve; in most records, active means well fitted curve in the direction sought with a large enough effect; inconclusive means small, poorly fitted or top-dose-only effect, or another doubt; inactive means no such curve, though single readings can be large; an effect the other way counts as inactive or inconclusive. Residues, ends and D or L forms follow the SMILES beside them. *: point of attachment. Cbz = O=C(OCc1ccccc1)*

Chromobox protein homolog 1 (Homo sapiens), sequence (P83916 whole entry, looked up): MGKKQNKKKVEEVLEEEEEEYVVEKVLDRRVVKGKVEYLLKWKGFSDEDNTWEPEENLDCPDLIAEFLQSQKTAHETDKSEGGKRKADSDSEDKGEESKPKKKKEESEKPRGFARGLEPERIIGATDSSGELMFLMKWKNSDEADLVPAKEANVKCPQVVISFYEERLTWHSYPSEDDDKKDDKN
ATP-dependent 6-phosphofructokinase (Trypanosoma brucei brucei), sequence (O15648 whole entry, looked up): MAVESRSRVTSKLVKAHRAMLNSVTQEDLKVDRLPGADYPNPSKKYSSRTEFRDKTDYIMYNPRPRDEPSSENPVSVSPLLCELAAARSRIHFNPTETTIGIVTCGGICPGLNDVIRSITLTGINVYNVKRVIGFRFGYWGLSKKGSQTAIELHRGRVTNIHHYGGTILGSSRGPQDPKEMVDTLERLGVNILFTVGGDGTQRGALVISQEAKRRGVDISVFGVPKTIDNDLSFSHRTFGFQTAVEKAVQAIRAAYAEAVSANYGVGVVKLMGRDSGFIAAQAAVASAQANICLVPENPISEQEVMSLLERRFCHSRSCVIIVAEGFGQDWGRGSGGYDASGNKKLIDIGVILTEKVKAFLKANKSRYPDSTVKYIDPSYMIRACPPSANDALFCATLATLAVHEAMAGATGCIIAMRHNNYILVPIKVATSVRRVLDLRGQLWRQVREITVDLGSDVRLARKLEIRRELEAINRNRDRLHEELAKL
Transient receptor potential cation channel subfamily V member 1 (Homo sapiens), sequence (Q8NER1 whole entry, looked up): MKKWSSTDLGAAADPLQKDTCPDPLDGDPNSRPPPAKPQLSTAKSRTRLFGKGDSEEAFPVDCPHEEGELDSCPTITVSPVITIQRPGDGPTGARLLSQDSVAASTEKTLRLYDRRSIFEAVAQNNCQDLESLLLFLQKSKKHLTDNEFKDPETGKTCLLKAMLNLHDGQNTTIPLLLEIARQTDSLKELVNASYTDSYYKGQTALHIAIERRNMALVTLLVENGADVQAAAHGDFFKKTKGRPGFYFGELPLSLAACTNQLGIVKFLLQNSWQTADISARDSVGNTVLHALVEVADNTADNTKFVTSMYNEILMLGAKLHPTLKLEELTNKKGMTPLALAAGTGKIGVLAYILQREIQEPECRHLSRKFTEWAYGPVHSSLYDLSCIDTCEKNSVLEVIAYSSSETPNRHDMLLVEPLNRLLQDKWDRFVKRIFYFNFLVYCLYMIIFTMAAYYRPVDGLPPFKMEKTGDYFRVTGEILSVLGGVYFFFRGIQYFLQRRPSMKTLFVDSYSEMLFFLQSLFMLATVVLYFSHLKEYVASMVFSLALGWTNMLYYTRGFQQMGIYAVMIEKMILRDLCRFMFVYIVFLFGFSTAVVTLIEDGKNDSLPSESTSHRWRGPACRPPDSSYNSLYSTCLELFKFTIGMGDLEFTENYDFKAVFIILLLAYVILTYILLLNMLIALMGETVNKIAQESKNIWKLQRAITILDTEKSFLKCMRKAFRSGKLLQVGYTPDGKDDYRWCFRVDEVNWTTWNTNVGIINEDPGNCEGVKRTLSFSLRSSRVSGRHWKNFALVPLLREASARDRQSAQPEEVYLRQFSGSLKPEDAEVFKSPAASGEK
Thioredoxin reductase 1, cytoplasmic (Rattus norvegicus), sequence (O89049 whole entry, looked up): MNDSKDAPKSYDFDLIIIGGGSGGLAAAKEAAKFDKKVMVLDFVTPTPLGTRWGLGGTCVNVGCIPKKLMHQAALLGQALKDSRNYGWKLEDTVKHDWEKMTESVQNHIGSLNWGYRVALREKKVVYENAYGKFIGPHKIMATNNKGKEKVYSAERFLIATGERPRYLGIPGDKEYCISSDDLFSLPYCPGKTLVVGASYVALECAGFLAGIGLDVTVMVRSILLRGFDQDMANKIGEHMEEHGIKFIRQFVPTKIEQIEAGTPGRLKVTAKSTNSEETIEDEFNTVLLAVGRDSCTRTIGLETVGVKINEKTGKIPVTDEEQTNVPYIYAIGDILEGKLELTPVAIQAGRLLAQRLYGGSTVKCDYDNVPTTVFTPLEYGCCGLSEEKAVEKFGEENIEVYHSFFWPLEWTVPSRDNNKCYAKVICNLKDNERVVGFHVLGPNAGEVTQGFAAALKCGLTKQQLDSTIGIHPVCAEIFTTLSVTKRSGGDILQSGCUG
Methanococcus maripaludis chaperonin (MmCpn), sequence (Q6LX38 1-543): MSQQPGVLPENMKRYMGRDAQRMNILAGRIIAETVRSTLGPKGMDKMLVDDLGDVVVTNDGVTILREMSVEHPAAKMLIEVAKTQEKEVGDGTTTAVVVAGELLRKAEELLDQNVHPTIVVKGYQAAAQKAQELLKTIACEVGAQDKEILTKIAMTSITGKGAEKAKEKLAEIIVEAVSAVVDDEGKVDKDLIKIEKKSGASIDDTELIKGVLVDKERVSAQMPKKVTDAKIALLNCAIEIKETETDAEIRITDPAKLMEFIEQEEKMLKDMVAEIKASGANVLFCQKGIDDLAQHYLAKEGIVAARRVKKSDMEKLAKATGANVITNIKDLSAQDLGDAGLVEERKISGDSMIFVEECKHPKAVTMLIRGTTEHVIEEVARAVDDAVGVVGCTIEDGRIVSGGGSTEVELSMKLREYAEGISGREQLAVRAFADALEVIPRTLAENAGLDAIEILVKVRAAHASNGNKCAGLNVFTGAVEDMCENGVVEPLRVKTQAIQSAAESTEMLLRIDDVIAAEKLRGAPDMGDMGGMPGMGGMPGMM
Flap endonuclease 1 (Homo sapiens), sequence (P39748 whole entry, looked up): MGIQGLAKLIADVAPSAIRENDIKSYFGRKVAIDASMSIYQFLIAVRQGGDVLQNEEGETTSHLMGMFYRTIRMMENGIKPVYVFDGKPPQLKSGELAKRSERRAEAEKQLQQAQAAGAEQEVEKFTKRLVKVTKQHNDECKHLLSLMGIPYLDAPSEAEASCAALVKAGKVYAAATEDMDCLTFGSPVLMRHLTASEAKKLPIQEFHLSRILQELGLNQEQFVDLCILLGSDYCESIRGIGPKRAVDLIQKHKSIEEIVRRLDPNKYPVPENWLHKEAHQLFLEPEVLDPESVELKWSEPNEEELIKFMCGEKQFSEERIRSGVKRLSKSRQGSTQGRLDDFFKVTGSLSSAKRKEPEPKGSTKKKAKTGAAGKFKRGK
M-phase phosphoprotein 8 (Homo sapiens), sequence (Q99549 whole entry, looked up): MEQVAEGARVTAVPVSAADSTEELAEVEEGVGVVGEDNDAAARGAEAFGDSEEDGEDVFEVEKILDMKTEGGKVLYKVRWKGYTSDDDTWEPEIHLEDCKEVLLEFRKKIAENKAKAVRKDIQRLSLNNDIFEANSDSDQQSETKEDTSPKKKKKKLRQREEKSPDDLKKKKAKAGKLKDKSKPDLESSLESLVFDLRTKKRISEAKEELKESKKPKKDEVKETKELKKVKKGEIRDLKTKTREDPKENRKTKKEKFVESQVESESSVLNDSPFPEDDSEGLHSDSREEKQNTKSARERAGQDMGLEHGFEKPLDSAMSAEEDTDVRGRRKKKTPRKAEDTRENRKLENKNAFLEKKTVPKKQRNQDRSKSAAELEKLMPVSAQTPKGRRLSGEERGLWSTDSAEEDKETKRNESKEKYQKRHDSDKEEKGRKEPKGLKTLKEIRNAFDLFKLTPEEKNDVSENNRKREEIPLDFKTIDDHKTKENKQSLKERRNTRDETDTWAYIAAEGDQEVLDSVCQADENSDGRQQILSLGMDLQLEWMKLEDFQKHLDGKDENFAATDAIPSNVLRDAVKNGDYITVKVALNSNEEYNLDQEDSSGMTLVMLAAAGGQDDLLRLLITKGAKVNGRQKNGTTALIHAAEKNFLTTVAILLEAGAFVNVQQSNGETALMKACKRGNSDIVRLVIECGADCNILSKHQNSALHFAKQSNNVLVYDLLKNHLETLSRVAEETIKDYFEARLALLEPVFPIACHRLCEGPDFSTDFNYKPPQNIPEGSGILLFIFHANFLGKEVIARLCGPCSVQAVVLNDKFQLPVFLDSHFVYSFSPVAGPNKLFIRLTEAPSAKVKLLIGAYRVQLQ

`CC[N+](CC)(CC)CC(=O)Nc1c(C)cccc1C`: the Potency result in [1], in assay [2], in [3], in assay [5], in assay [6] and in [7] was “inactive” in each case. Further, the Potency entry in assay [8] was “inactive”. The compound was called inactive in assay [4], in assay [9] and in [10].

Consider `O=C(O)C1=CC(=C(c2ccc(O)c(C(=O)O)c2)c2ccc(O)c(C(=O)O)c2)C=CC1=O`, for which the Potency in assay [1] is 60.1 nM (active); in assay [6] it was 134 nM (active); in [7], 178 nM (active) and 238 nM (active); in assay [8] it was 199 nM (active). The Potency result in assay [2], in assay [3] and in assay [5] was “inactive” in each case. Also, the result in [4], in assay [9] and in assay [10] was inactive.

`CSC(N)=NCCC[C@H](N)C(=O)O`: the Potency result in assay [1], in assay [2], in [3], in [5], in assay [6] and in assay [7] was “inactive” each time. In [8], the Potency result was “inactive”. For the same compound, the outcome in [4], in [9] and in assay [10] was inactive.

For the compound `N[C@H](C(=O)O)[C@H]1C[C@@H]1C(=O)O`, the Potency entry in assay [1], in [2], in assay [3], in assay [5], in assay [6] and in assay [7] was “inactive” throughout. Moreover, in assay [8], the Potency result is “inactive”. In addition, the call in assay [4], in assay [9] and in [10] was inactive.

For `COc1cc(CNC(=O)CCCCCCC(C)C)ccc1O`, the Potency result in assay [1], in assay [2], in assay [3], in assay [5], in assay [6] and in [7] was “inactive” throughout. Further, the Potency result in assay [8] was “inactive”. Besides, the compound was classed as inactive in assay [4] and in assay [9].

As for `CC(/C=C/c1cccc(Oc2ccc(F)cc2)c1)N(O)C(N)=O` (stereo unspecified), the Potency entry in assay [1], in assay [2], in assay [3], in assay [5], in [6] and in [7] was “inactive” throughout. The Potency result in assay [8] was “inactive”. Also, the call in [4], in [9] and in [10] was inactive.

With `CN[C@H](CC(=O)O)C(=O)O`, the Potency entry in assay [1], in assay [2], in assay [3], in assay [5], in assay [6] and in [8] was “inactive” in each case. For the same compound, the call in assay [4], in assay [9] and in [10] was inactive.

Take `CC1C(=O)N(C)C(=O)c2nc[nH]c21` (stereo unspecified): the Potency entry in [1], in assay [2], in assay [3], in assay [5], in [6] and in [7] was “inactive” throughout. For the same compound, the Potency entry in assay [8] was “inactive”. Moreover, the compound was called inactive in [4], in [9] and in assay [10].

In the case of `COC(=O)C(C)(N)Cc1ccc(O)cc1` (stereo unspecified), the Potency result in [1], in [2], in assay [3], in assay [5], in assay [6] and in [7] was “inactive” each time. For the same compound, the compound was classed as inactive in assay [4], in assay [9] and in assay [10].

Regarding `CC(C)[C@H](NC(=O)OCc1ccccc1)C(=O)N[C@H](C=O)Cc1ccccc1` (Cbz-Val-Phe-aldehyde), the Potency entry in [1], in assay [5], in assay [6], in assay [7] and in assay [8] was “inactive” in each case. Further, the figures for the Potency in assay [2] and in assay [3] were 2330 nM (active) and 2940 nM (active), respectively. For the same compound, the outcome in [4], in [9] and in [10] was inactive.

Regarding `NC1(C(=O)O)CCCCC1`, the Potency result in assay [1], in assay [2], in assay [3], in assay [5], in assay [6] and in [7] was “inactive” in each case. Further, the outcome in assay [4], in assay [9] and in assay [10] was inactive.

Regarding `Cc1cccc(C)c1OCC(N)C(C)C` (stereo unspecified), the Potency result in assay [1], in [2], in assay [3], in [5], in assay [6] and in [7] was “inactive” in each case. Further, the Potency result in assay [8] was “inactive”. The compound was classed as inactive in [4], in [9] and in assay [10].

On to `N[C@H](C(=O)O)c1cc(O)cc(O)c1`, for which the Potency result in [1], in assay [2], in assay [3], in [5], in [6] and in assay [7] was “inactive” throughout. Besides, the Potency entry in assay [8] was “inactive”. Further, the call in assay [4], in assay [9] and in assay [10] was inactive.

Take `CCCc1c(OCCCOc2ccc(OCC(=O)O)cc2)ccc(C(C)=O)c1O`: the Potency result in assay [1], in [2], in [3], in [5], in assay [7] and in assay [8] was “inactive” throughout. Also, the call in assay [4], in [9] and in [10] was inactive.

Turning to `CC(=O)/C(C)=N/O`, the Potency entry in assay [1], in assay [2], in assay [3], in assay [5], in assay [6] and in [7] was “inactive” in each case. Moreover, the Potency result in [8] is “inactive”. The outcome in [4], in assay [9] and in assay [10] was inactive.

Take `NCC(O)(CS(=O)(=O)O)c1ccc(Cl)cc1` (stereo unspecified): the Potency entry in assay [1], in [2], in assay [3], in assay [5], in assay [6] and in assay [7] was “inactive” throughout. Also, the result in assay [4], in assay [9] and in assay [10] was inactive.

Take `N[C@H](C(=O)O)[C@H](O)C(=O)O`: the Potency result in assay [1], in [2], in assay [3], in assay [5], in assay [6] and in [8] was “inactive” throughout. Also, the compound was called inactive in [4], in assay [9] and in [10].

For the compound `COc1ccccc1N1CCN(CCCCNC(=O)c2ccc3ccccc3c2)CC1`, the Potency entry in [1], in [5] and in [6] was “inactive” each time. Further, the Potency in assay [2] was 2940 nM (active); in assay [3], 4650 nM (active). Further, the compound was classed as inactive in assay [4], in assay [9] and in [10].

For `N=C(N)c1ccccc1`, the Potency result in assay [1], in [2], in assay [3], in assay [5], in assay [6] and in assay [7] was “inactive” in each case. Moreover, the Potency entry in assay [8] is “inactive”. The call in [4], in assay [9] and in assay [10] was inactive.

In the case of `CCCCC[C@H](CC(=O)NO)C(=O)N[C@H](C(=O)N1CCC[C@H]1CO)C(C)C`, the Potency entry in [1], in [5], in assay [6], in [7] and in assay [8] was “inactive” in each case. Besides, the Potency in [2] was 1170 nM (active); in [3] it was 2940 nM (active). Also, the outcome in assay [4], in [9] and in [10] was inactive.

As for `Clc1nccc2c1ccc1ccccc12`, the Potency entry in assay [1], in [2], in [3], in [5], in [6] and in assay [7] was “inactive” in each case. In addition, the Potency entry in assay [8] is “inactive”. The outcome in assay [4], in [9] and in [10] was inactive.

On to `CC[C@@H]1Cc2cc(O)ccc2C2=C1c1ccc(O)cc1C[C@H]2CC`, for which the Potency result in assay [1], in assay [2], in assay [5] and in assay [6] was “inactive” each time. Also, the Potency in assay [3] is 13100 nM (active); in assay [7], 35.5 µM (active) and inactive; in assay [8] it was 31600 nM (active). Also, the compound was called inactive in [4], in [9] and in assay [10].

Consider `CC(N)(C(=O)O)c1ccc(C(=O)O)cc1` (stereo unspecified), for which the Potency result in [1], in assay [2], in [3], in [5], in assay [6] and in [7] was “inactive” each time. The Potency result in assay [8] was “inactive”. The call in assay [4], in assay [9] and in [10] was inactive.

The values are drawn from PubChem BioAssay (NCATS).
